These results are taken from PubChem BioAssay AID1626 (SRMLSC, 2009).

Structures are written as SMILES. In all, about 220,000 compounds went through this assay and about 2,000 (0.91%) were called active. Inconclusive results (about 2%) are left out. The list is a sample of the results. Results with a measured potency or affinity are listed apart. A number with no mark means an inactive call. No stated cut-off is given here; in the data, inconclusive means inhibition above about 80% without an active follow-up result; inactive means below that; test concentration not stated here.

A short description of the assay: M. tuberculosis H37Rv growth inhibitors, H37Rv strain (AID 1626).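 Further: bacteria incubated seven days before Alamar blue readout; 0% = bacteria only wells and 100% = bacteria with antibiotic wells.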 The conditions noted are these: hits give high values, concentration not given here.
In the case of `CC(=O)Nc1ccc(S(=O)(=O)N2CCN(CCN3CCOCC3)CC2)cc1Cl`, the inhibition is -2.42%.
Consider `O=C(Nc1nc2ccccc2s1)c1ccc(F)cc1`, for which the inhibition is 2.23%.
To `O=C(Nc1nc2ccc(F)cc2s1)c1cccs1` belongs -2.98%; to `O=C(CCc1ccccc1)Nc1nc2c(F)cc(F)cc2s1`, 12.2%; to `Cc1onc(-c2ccccc2)c1C(=O)Nc1nc(-c2cc(F)ccc2F)cs1`, -3.02%.
To `O=C(NNc1nc2c(F)cc(F)cc2s1)c1ccccc1` belongs 6.46%.
Next, `O=C(Nc1nc(-c2cc(F)ccc2F)cs1)C1=NN(c2ccccc2)C(=O)CC1`: 8.23%; `S=C(NCC1CCCO1)Nc1ccccc1Cl` (stereo not drawn): -6.63%; `CC(C)(C)C(O)(CC#CCN1CCCC1)c1ccccc1` (stereo not drawn): -4.05%.
On to `O=C(NCC1OCCc2ccccc21)C1COc2ccccc2O1` (stereo not drawn), for which the inhibition is 9.06%.
Next, `Cc1cccc(NC(=O)C2(c3cccs3)CCOCC2)n1`: -3.03%; `CCn1c(=O)cc(N2CCN(C(=O)c3ccco3)CC2)[nH]c1=O`: 11.9%; `O=C(COC(=O)C1CC1)Nc1ccc2[nH]c(=O)[nH]c2c1`: 1.3%.
To `CCOC(=O)CSc1cc(C)nc2ccc(OC)cc12` belongs -0.58%; to `COC(=O)CSc1cc(C)nc2ccc(OC)cc12`, 10.7%.
Turning to `CCCCOC(=O)C1=C(C)Nc2ncnn2C1c1cccc(OC)c1` (stereo not drawn), the inhibition is -2.89%.
On to `Cc1[nH]c2ccccc2c1/C=N/NC(=O)CNC(=O)c1ccccc1`, for which the inhibition was -7.99%.
On to `Cc1cc(C)n(CC(C)NCc2cn[nH]c2-c2ccc(C)c(C)c2)n1` (stereo not drawn), for which the inhibition is 1.18%.
Next, `CC1=C(/C=C/C(C)=C/C=C/C(C)=C/C(=O)O)C(C)(C)CCC1`: -5.32%; `CC1=C(/C=C/C(C)=C/C=C/C(C)=C\C(=O)O)C(C)(C)CCC1`: -10.9%; `CN(C)c1ccc(N=Nc2ccccc2C(=O)OCC(=O)NC2CCCC2)cc1`: 46%.
To `CN(C)c1ccc(N=Nc2ccccc2C(=O)OCC(=O)N(C)C2CCCCC2)cc1` belongs 27.3%; to `Nc1cc(C(=O)c2cccs2)ccc1Cl`, -7.59%.
To `Cc1ncc([N+](=O)[O-])n1CC(=O)NC(C)(C)C` belongs -1.73%.
For `CC(=O)N/C(=C\c1ccc(F)cc1)C(=O)N(C)C`, the inhibition is -5.54%.
As for `COc1ccc(N2CCN(C(CNC(=O)c3cccc(Cl)c3)c3cccnc3)CC2)cc1` (stereo not drawn), the inhibition is -9.59%.
Next, `COc1ccc(CCNCC(O)COc2cccc(Br)c2)cc1` (stereo not drawn): -1.52%; `OC(CNCCc1ccccc1)COc1ccc(OCC(O)CNCCc2ccccc2)cc1` (stereo not drawn): -6.51%; `CCN(CC)S(=O)(=O)c1ccc(N2CCOCC2)c(NC(=O)c2cccc3ccccc23)c1`: 11.2%.
`CC1CN(C(=O)c2cccc(S(=O)(=O)N3CCOCC3)c2)CC(C)O1` (stereo not drawn): the inhibition was -11.8%.
Next, `Cc1ccccc1-n1ncc(C(C)NC(=O)c2ccccc2)c1C` (stereo not drawn): -0.68%; `O=C(NCc1ccccc1)NC(=O)c1ccccc1`: -2.58%; `COCCN=C1Sc2nc3ccc(C)cc3cc2CN1Cc1ccco1`: -8.23%.
To `COCCN=C1Sc2nc3cc(C)c(C)cc3cc2CN1Cc1cccs1` belongs 10%; to `Cc1c(-n2cc(C(=O)O)c(=O)c3cc(F)c(N4CCCC4)c(F)c32)c(=O)n(-c2ccccc2)n1C`, 3.58%; to `O=C(O)c1cn(-c2ccc(F)c(F)c2)c2c(F)c(F)c(F)c(F)c2c1=O`, 6.77%.
Next, `COC(=O)c1c(N2C(=O)[C@H]3[C@@H](C2=O)[C@]2(C(=O)Nc4c2ccc(C)c4C)N2CCC[C@@H]32)sc(C)c1C`: 4.68%; `CN(C)c1ccc(/C=N/N=C(N)N)cc1[N+](=O)[O-]`: -2.01%; `O=c1c2cc(NC(=S)N3CCCC3)ccc2nc2n1CCCCC2`: 5.39%.
`O=C(O)C12C[C@H]3C[C@@H](C1)CC(n1ncc(N4CCN(c5ccccc5)CC4)c(Cl)c1=O)(C3)C2`: the inhibition was -7.44%.
Next, `CCc1ccc(N=CC2=C(O)CC(c3ccco3)CC2=O)cc1` (stereo not drawn): 81%.
To `Cc1ccc(N=CC2=C(O)CC(c3ccco3)CC2=O)cc1` (stereo not drawn) belongs -4.64%; to `COC(=O)c1[nH]c2cccc(OC)c2c1NC(=O)CCN1CCC(C(N)=O)CC1`, -3.72%.
Next, `CNC(=O)c1csc(-c2ccc(C)cc2)n1`: -5.14%; `O=C(O)c1ccc(-c2nc(-c3ccccc3)cs2)cc1`: -1.73%.
In the case of `CNC(=O)c1csc(-c2ccncc2)n1`, the inhibition is -3.82%.
Next, `O=C(O)c1ccc(-c2nc(-c3ccc(Cl)c(Cl)c3)cs2)cc1`: 8.4%; `CC(C)OCCCNS(=O)(=O)c1ccc2c(c1)OCCO2`: 2.36%; `CN(C(=O)CO/N=C/c1ccc(OC(F)F)cc1)C1CCS(=O)(=O)C1` (stereo not drawn): 8.36%.
With `CCOc1ccc(-c2cc(CCCC(=O)NCCc3ccccc3)no2)cc1`, the inhibition is 4.69%.
To `CCOc1ccc(-c2cc(CCCC(=O)NCCC(C)C)no2)cc1` belongs -2.14%.
On to `CCOc1ccc(-c2cc(CCCC(=O)Nc3cc(OC)ccc3OC)no2)cc1`, for which the inhibition was 9.58%.
`CCOc1ccc(-c2cc(CCCC(=O)NCCCOC)no2)cc1`: the inhibition was 4.11%.
Next, `C=CCNc1nc(-c2ccccn2)nnc1-c1ccccc1`: 37%; `CN(C)c1nc(-c2ccccn2)nnc1-c1ccccc1`: 68%; `Cc1ccn(C(=O)c2cc3c(C)nn(-c4ccccc4)c3s2)n1`: 10.1%.
Next, `CC(C)(O)C(=O)NNC(=S)Nc1ccc(F)c(Cl)c1`: 14.7%; `COC(=O)C1=C(SC)N(c2ccc(OC)cc2)C(c2ccccc2)CC1=O` (stereo not drawn): -3.65%.
To `Cc1ccc(N2C(=O)C(CN(C)C)C2c2ccccc2)cc1` (stereo not drawn) belongs -4.35%.
Consider `O=C(O)C1CC(=O)N(c2ccc3c(c2)OCCO3)C1` (stereo not drawn), for which the inhibition was 5.06%.
Next, `O=C1c2ccccc2NC(c2ccc3c(c2)OCCO3)N1c1ccc2c(c1)OCCO2` (stereo not drawn): -7.93%; `Cc1ccc(N2C(=O)C(CN3CCCC3)C2c2ccccc2)cc1` (stereo not drawn): 27.1%; `COc1ccc(N2C(=O)C3CCCN3C2c2ccccc2F)cc1` (stereo not drawn): -5.95%.
With `O=C(NN1CCOCC1)c1cc(-c2ccc(Br)cc2)nc2ccccc12`, the inhibition was 7.15%.
To `CC(=O)NCCC(=O)Nc1ccc(F)cc1C` belongs -1.47%; to `Cc1nn(-c2cccc([N+](=O)[O-])c2)c(N)c1-c1ccccc1`, 7.18%; to `COCCNc1nc(-c2ccc(OC)cc2)c(-c2ccc(OC)cc2)s1`, 15.7%.
Next, `Cc1csc(Cn2c(CN(C)C)nc3ccccc3c2=O)n1`: 5.39%.
To `COc1cc([N+](=O)[O-])cc(CN2CCCCC2)c1O` belongs 2.21%; to `O=C(CN1CCc2ccccc2C1)NC1CCCC1`, -13.6%; to `CC(=O)N(Cc1c(C)nn(-c2ccccc2)c1Cl)c1ccc(Cl)cc1`, -13.6%.
Take `CCC(=O)N(Cc1c(C)nn(-c2ccccc2)c1Cl)c1ccc(Cl)cc1`: the inhibition is 8.67%.
To `CCn1cc(C(=O)OCC(=O)c2ccc(Cl)cc2)c(=O)c2ccc(C)nc21` belongs -8.38%.
`O=C1CC(c2ccc(F)cc2)Sc2nc(C34CC5CC(CC(C5)C3)C4)nn21` (stereo not drawn): the inhibition is 5.92%.
Next, `Cc1ccc(SCn2nnc3ccccc3c2=O)c(C)c1`: -6.38%; `COc1ccc2nc(/C=N/NC(=O)[C@@H]3CCCN3C(=O)OC(C)(C)C)ccc2c1`: -1.11%.
As for `Clc1ccc(-c2nnc(NC3=NCCCCC3)o2)cc1`, the inhibition was -12.1%.
To `O=C(COc1ccc(Cl)cc1)Nc1nnc(-c2ccco2)o1` belongs 0.85%.
To `CC(=O)Nc1ccc2c(c1)CCCC2` belongs 0.76%; to `CC(=O)Nc1cccc(-c2nnc(-c3ccccc3)o2)c1`, -12.3%; to `O=C(COc1ccccc1)Nc1nnc(-c2ccccc2)o1`, 12.6%.
To `O=C(NCc1nnc2n1CCCCC2)c1ccc(Cl)cc1Cl` belongs -8.85%; to `CCN(CC)S(=O)(=O)c1ccc(N=N/C(C(C)=O)=C(/C)O)cc1`, -10.5%.
As for `Cc1c(C#N)c(N=CN(C)C)c(C(=O)c2ccc(Br)cc2)n1-c1ccc(Cl)cc1`, the inhibition is 1.78%.
Next, `CCn1c(C)nc2cc(S(=O)(=O)N3CCCCC3)ccc21`: -10.8%; `C[C@@H]1C[C@@H]2OC(=O)[C@]3(C)[C@H]2[C@@H](OC3(C)O)[C@]2(C)C(=O)C=C[C@H]12` (stereo partly drawn): -4.34%; `C=C1C(=O)O[C@@H]2C[C@@H](C)[C@H]3C=CC(=O)[C@]3(O)C[C@@H]12`: -7.5%.
Next, `CC(=O)O[C@@H]1[C@H]2[C@@H](C[C@@H](C)[C@@H]3CCC(=O)[C@@]13C)OC(=O)[C@@H]2C`: -3.15%; `C=C1C(=O)O[C@H]2[C@H]1[C@H](OC(=O)CC(=O)O[C@@H]1C[C@@H](C)[C@@H]3C=CC(=O)[C@@]3(C)[C@H]3OC(=O)C(=C)[C@H]13)C[C@@H](C)[C@H]1C=CC(=O)[C@]12C`: -7.78%.
Next, `CC(=O)O[C@@H]1[C@H]2[C@@H](C[C@@H](C)[C@@H]3C=CC(=O)[C@@]13C)OC(=O)[C@@H]2C`: -0.99%; `COc1ccc(NC(=O)CCc2nc3ccccc3[nH]2)cc1`: -2.77%.
Take `CC(C)c1nc2c([nH]1)c(=O)n(C)c(=O)n2C`: the inhibition is -8.57%.
To `O=C(Nc1c(F)cc(F)cc1Br)c1cc(-c2ccc(O)cc2)on1` belongs 73.7%.
Regarding `Cc1cc(C(=O)Nc2c(F)cc(F)cc2Br)no1`, the inhibition is 16.4%.
Next, `CC(C)c1cc(C(=O)Nc2cc(Br)ccc2O)no1`: 43.5%.
Regarding `CCCc1cc(C(=O)Nc2ccc(C(C)=O)cc2)no1`, the inhibition was 79.7%.
Next, `CC(C)Cc1cc(C(=O)Nc2ccc(Br)cc2)no1`: 68.8%.
For the compound `CCCc1cc(C(=O)Nc2cc(Br)ccc2O)no1`, the inhibition is 78.3%.

A word on the inhibition: it is the change of the read-out against control, counted positive when it falls.
